Measurements: PubChem BioAssay (Tox21)
Several values for one entry are separate records, joined by “and”; a condition that tells them apart may be missing. Equal entries are not always repeated. Records with an inconclusive call do not appear. Some compounds were tested as several samples or in several runs, with calls that do not always agree. Activity calls are given as the source filed them. Unless noted, calls come from the whole dose curve; as a rule, active = well fitted curve in the direction sought with a large enough effect in the repeat runs; inconclusive = weak or mixed curves; inactive = no such curve, though single readings can be large; an effect the other way counts as inactive or inconclusive.

How the values were obtained:
[1] = qHTS assay to identify small molecule agonists of the RXR signaling pathway - cell viability counter screen (AID 1159529); settings: RXR-alpha-bla HEK293T viability, CellTiter-Glo, 16 h; series mostly up to 76.8 µM; note: nearly all actives have a fitted effect of over 50% in size; note: potency is the fitted concentration of half-maximal effect
In short: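 Luminescence from CellTiter-Glo (30 min, RT) measured viability in the same wells as the beta-lactamase reporter readout. Cells: GeneBLAzer RXR-alpha HEK 293T, 2% charcoal-stripped FBS. Compound exposure 16 hr, 37 C.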

[2] = qHTS assay to identify small molecule antagonists of the retinoid acid receptor (RAR) signaling pathway - cell viability counter screen (AID 1159551); settings: C3RL4 cells viability, ATP luminescence (CellTiter-Glo), 6 h; series mostly up to 92.4 µM; note: nearly all actives have a fitted effect of over 35% in size
In short: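 Seed C3RL4 cells; next day add compound, then retinol to 1 uM final; incubate 6 h at 37 C; add CellTiter-Glo; read luminescence after 30 min at RT.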

[3] = qHTS assay to identify small molecule agonists of the retinoic acid receptor (RAR) signaling pathway (AID 1159553); settings: C3RL4 RARE luciferase reporter, agonist, 6 h; series mostly up to 73.3 µM
In short: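 Activation of retinol signaling was monitored via a RARE luciferase reporter in C3RL4 cells. After 6 hr compound treatment at 37 C, detection reagent was added for 30 min at room temperature before luminescence reading.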

[4] = qHTS assay to identify small molecule antagonists of the estrogen related receptor (ERR) signaling pathway from Tox21 library - cell viability counter screen (AID 1224834); settings: ERR reporter cells viability, CellTiter-Fluor, 17.5 h; series mostly up to 92.4 µM; note: nearly all actives have a fitted effect of over 30% in size; note: potency is the fitted concentration of half-maximal effect
In short: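 CellTiter-Fluor fluorescence measured; ERR cells; 17.5 h compound incubation at 37 C; 30 min reagent step.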

[5] = biological target: Luciferin 4-monooxygenase (Photinus pyralis) (UniProt P08659); assay: qHTS assay to identify small molecule inhibitors of firefly luciferase (AID 1224835); note: nearly all actives have a fitted effect of over 25% in size; note: potency is the fitted concentration of half-maximal effect; settings: purified P. pyralis luciferase, luminescence inhibition; series mostly up to 115 µM
Luciferin 4-monooxygenase (Photinus pyralis), sequence (P08659 whole entry, looked up): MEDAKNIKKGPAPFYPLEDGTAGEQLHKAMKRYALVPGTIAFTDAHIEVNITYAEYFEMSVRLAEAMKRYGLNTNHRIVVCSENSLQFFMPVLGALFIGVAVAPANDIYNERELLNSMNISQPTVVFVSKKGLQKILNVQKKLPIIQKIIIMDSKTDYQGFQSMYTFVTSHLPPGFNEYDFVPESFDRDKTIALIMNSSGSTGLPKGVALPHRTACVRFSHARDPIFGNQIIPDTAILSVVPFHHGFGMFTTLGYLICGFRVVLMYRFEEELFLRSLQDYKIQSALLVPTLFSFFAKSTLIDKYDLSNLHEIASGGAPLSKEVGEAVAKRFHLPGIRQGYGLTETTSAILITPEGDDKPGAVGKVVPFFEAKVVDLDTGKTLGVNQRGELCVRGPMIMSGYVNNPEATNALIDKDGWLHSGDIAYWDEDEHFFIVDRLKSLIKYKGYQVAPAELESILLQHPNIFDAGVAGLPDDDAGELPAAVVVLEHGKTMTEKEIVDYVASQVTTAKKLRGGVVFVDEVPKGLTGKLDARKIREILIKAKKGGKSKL
In short: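 Quantitative HTS format; KM concentrations of both substrates. Purified P. pyralis FLuc activity quantified from luminescence images.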

[6] = qHTS assay to identify small molecule agonists of the constitutive androstane receptor (CAR) signaling pathway - cell viability counter screen (AID 1224836); settings: HepG2-CYP2B6-hCAR viability, CellTiter-Fluor, 23 h, PK11195 added to every well; series mostly up to 92.4 µM; note: nearly all actives have a fitted effect of over 45% in size
In short: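 Viability read-out: CellTiter-Fluor fluorescence after 23 h compound exposure at 37 C/5% CO2 in double-stable HepG2-CYP2B6-hCAR cells, with PK11195 present at 0.75 uM final; compounds tested in 15-point titration.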

[7] = qHTS assay to identify small molecule antagonists of the constitutive androstane receptor (CAR) signaling pathway - cell viability counter screen (AID 1224837); settings: HepG2-CYP2B6-hCAR viability, CellTiter-Fluor, 23 h, co-treated with 50 nM CITCO; series mostly up to 92.4 µM; note: nearly all actives have a fitted effect of over 45% in size
In short: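 Using CellTiter-Fluor, viability is scored in HepG2 cells stably carrying hCAR and a 2.2kb CYP2B6 reporter after 23 hr compound exposure across 15 concentrations, with CITCO present at 50 nM.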

[8] = biological target: Nuclear receptor subfamily 1 group I member 3 (Homo sapiens) (UniProt Q14994); assay: qHTS assay to identify small molecule agonists of the constitutive androstane receptor (CAR) signaling pathway (AID 1224839); settings: HepG2 hCAR CYP2B6-luciferase, agonist mode, 24 h; series mostly up to 92.4 µM; note: nearly all actives have a fitted effect of over 15% in size; note: potency is the fitted concentration of half-maximal effect
Nuclear receptor subfamily 1 group I member 3 (Homo sapiens), sequence (Q14994 whole entry, looked up): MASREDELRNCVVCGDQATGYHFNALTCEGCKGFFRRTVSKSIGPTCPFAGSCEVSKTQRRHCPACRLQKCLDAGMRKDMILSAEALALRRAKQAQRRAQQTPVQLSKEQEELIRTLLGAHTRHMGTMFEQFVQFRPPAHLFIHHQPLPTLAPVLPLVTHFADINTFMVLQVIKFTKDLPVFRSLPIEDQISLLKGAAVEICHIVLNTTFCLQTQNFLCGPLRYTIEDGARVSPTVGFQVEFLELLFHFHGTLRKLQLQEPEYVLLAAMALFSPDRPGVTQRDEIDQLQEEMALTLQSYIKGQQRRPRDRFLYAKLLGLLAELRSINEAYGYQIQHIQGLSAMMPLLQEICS
In short: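 Luminescence read-out (ONE-Glo, 30 min, room temperature) from double-stable HepG2-CYP2B6-hCAR cells exposed 24 h to 15-point compound series in presence of 0.75 uM PK11195 final.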

[9] = qHTS assay to identify small molecule antagonists of the estrogen related receptor signaling pathway with the pleiotropic PPARgamma coactivator (PGC) from Tox21 10K library - cell viability counter screen (AID 1224840; active = well fitted cell-killing curve with a large enough effect in the repeat runs, not every such curve was filed as active; note: nearly all actives have a fitted effect of over 40% in size; note: potency is the fitted concentration of half-maximal effect); settings: PGC/ERR reporter cells viability, CellTiter-Fluor, 17.5 h; series mostly up to 92.4 µM
In short: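 Here the PGC/ERR cells serve as a cytotoxicity control: they are exposed to compounds for 17.5 hours at 37 C, and live-cell signal is quantified using CellTiter-Fluor fluorescence.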

[10] = qHTS assay to identify small molecule antagonists of the estrogen related receptor signaling pathway with the pleiotropic PPARgamma coactivator (PGC) from Tox21 10K library (AID 1224841; call rule not given here; note: actives are mostly falling curves and most rising ones were filed inactive; nearly all actives have a fitted effect of over 50% in size); settings: PGC/ERR reporter cell line, ONE-Glo luciferase, 18 h; series mostly up to 92.4 µM
In short: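 Each well held 2,000 PGC/ERR cells, pre-incubated six hours (37 C, 5% CO2). Test substances in DMSO were added by pin tool and left for 18 h at 37 C before luciferase detection by One-Glo.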

[11] = qHTS assay to identify small molecule agonists of the estrogen related receptor signaling pathway with the pleiotropic PPARgamma coactivator (PGC) from Tox21 10K library (AID 1224842); settings: PGC/ERR reporter cell line, luciferase ONE-Glo, 18 h; series mostly up to 92.4 µM; note: nearly all actives have a fitted effect of over 15% in size
In short: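 PGC/ERR reporter cells (NTP line) were seeded 2,000 per well, rested 6 h at 37 C/5% CO2, then pin-dosed with compounds in DMSO for 18 h at 37 C; luciferase read by One-Glo luminescence after 30 min at room temperature.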

[12] = qHTS assay to identify small molecule antagonists of the estrogen related receptor (ERR) signaling pathway - cell viability counter screen (AID 1224818); settings: ERR reporter cell line viability counter screen; series mostly up to 46.1 µM;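 note: viability measured after 17.5 h of compound exposure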
In short: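 In the same ERR cell assay, compound-treated wells (17.5 h, 37 C) were multiplexed with a fluorogenic viability reagent, CellTiter-Fluor, read after 30 min to flag cytotoxic substances.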

[13] = qHTS assay to identify small molecule antagonists of the estrogen related receptor (ERR) signaling pathway (AID 1224819;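 note: luminescence from an ERR-driven luciferase reporter measured with One-Glo reagent; nearly all actives have a fitted effect of over 50% in size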); settings: ERR reporter cell line, luciferase inhibition; series mostly up to 46.1 µM
In short: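 qHTS in ERR cells, 2,000/well, 1536 format. Cpd (DMSO) added after 6 h settle, 18 h 37 C. One-Glo luminescence, 30 min RT.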

[14] = qHTS assay to identify small molecule agonists of the estrogen related receptor (ERR) signaling pathway (AID 1224820); settings: ERR reporter cell line, luciferase agonist mode; series mostly up to 46.1 µM
In short: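 ERR reporter cell line (from NTP), 2,000 cells/well, incubated 6 h before compound addition, then 18 h at 37 C. Luminescence measured 30 min after One-Glo reagent at room temperature.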

[15] = qHTS assay to identify small molecule antagonists of the estrogen related receptor signaling pathway with the pleiotropic PPARgamma coactivator (PGC) cell viability counter screen (AID 1224822); settings: ERR/PGC reporter cell line viability counter screen; series mostly up to 46.1 µM
In short: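 Compounds in DMSO, with positive and negative controls, were applied to PGC/ERR cells (2,000/well) and left 17.5 h at 37 C before CellTiter-Fluor detection.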

[16] = qHTS assay to identify small molecule agonists of the estrogen related receptor signaling pathway with the pleiotropic PPARgamma coactivator (PGC) (AID 1224823); settings: ERR/PGC reporter cell line, luciferase agonist mode; series mostly up to 46.1 µM
In short: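 PGC/ERR reporter cells seeded 6 h, then exposed to compounds (23 nL in DMSO) for 18 h at 37 C. One-Glo luciferase luminescence read after 30 min at room temperature.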

[17] = biological target: Nuclear receptor subfamily 1 group I member 3 (Homo sapiens) (UniProt Q14994); assay: qHTS assay to identify small molecule antagonists of the constitutive androstane receptor (CAR) signaling pathway (AID 1224838); settings: HepG2-CYP2B6-hCAR luciferase, CITCO-stimulated, 24 h; series mostly up to 92.4 µM;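 note: HepG2 cells stably expressing hCAR with CYP2B6 luciferase reporter stimulated by CITCO; nearly all actives have a fitted effect of over 40% in size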
In short: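 Reporter luminescence was quantified after 24 h exposure of hCAR/CYP2B6-2.2kb double-stable HepG2 cells to compounds at 15 concentrations in the presence of 50 nM CITCO final.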

[18] = biological target: Thyrotropin receptor (Homo sapiens) (UniProt P16473); assay: qHTS assay to identify small molecule agonists of the thyroid stimulating hormone receptor (TSHR) signaling pathway (AID 1224843; calls by dose curve; note: nearly all actives have a fitted effect of over 45% in size); settings: TSHR-HEK293 cells, cAMP HTRF, agonist mode, 30 min; series mostly up to 92.4 µM
Thyrotropin receptor (Homo sapiens), sequence (P16473 whole entry, looked up): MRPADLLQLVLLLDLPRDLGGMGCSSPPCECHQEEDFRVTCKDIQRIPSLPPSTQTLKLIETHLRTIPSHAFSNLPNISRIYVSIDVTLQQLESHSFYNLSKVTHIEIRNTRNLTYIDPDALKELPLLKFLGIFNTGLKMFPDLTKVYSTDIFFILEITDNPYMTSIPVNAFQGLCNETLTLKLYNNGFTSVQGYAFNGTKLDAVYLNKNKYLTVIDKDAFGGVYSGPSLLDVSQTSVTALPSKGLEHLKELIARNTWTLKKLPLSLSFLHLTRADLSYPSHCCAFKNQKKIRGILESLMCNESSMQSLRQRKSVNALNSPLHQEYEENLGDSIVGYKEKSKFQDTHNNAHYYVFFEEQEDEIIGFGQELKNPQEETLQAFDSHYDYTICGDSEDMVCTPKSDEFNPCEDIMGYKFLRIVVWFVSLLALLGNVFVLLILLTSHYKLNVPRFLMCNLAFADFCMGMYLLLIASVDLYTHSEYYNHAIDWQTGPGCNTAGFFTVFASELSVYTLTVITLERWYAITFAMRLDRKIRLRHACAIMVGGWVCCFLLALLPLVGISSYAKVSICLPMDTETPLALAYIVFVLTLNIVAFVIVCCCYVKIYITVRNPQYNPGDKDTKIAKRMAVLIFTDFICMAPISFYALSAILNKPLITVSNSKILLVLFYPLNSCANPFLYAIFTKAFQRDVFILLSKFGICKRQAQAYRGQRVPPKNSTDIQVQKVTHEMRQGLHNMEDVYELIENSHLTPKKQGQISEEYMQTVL
In short: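 Cell line HEK293 with TSHR; density 800/well. Exposure 30 min RT. Readout HTRF cAMP (cAMP-d2/anti-cAMP-cryptate), 1 h RT before reading.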

[19] = qHTS assay to identify small molecule antagonists of the retinoic acid receptor (RAR) signaling pathway (AID 1159552; note: nearly all actives have a fitted effect of over 50% in size); settings: C3RL4 RARE luciferase reporter, retinol-stimulated, 6 h; series mostly up to 92.4 µM
In short: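 Luminescence from a RARE luciferase reporter in C3RL4 cells served as read-out. Cells received compounds together with 1 uM final retinol and incubated 6 hr at 37 C before detection reagent was added for 30 min at room temperature.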

[20] = test system: estrogen-related receptor alpha (ERRalpha) with PGC-1alpha coactivator, human; assay: qHTS assay to identify small molecule antagonists of the estrogen related receptor signaling pathway with the pleiotropic PPARgamma coactivator (PGC) (AID 1224821; calls by dose curve); settings: ERR/PGC reporter cell line, luciferase, antagonist mode; series mostly up to 46.1 µM
In short: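 PGC/ERR reporter cell line, plated 6 h before compound addition, then exposed 18 h at 37 °C. Luciferase activity read by luminescence 30 min after One-Glo addition; decrease indicates antagonism.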

Measured: Potency

O=[N+]([O-])CCO
inactive: [1] | [2] | [3] | [4] | [5] | [6] | [7] | [8] | [9] | [10] | [11]

Cc1ccc(S(=O)(=O)N[C@@H](CCCCN)C(=O)CCl)cc1
not listed: [7] | [19] | [20]
inactive: all other assays above

COP(=O)(OC)O/C(C)=C/C(=O)N(C)C
inactive: [1] | [2] | [19] | [4] | [5] | [6] | [9] | [10] | [11] | [18]

CON(C)C(=O)Nc1ccc(Br)cc1
inactive: [1] | [2] | [19] | [5] | [6] | [7] | [17] | [9] | [18]

COC(=O)c1ccc(CBr)cc1
active: [8] 31 µM
inactive: [1] | [2] | [19] | [4] | [5] | [6] | [7] | [17] | [9] | [18]

CCCC(C)(COC(N)=O)COC(N)=O
not listed: [3] | [7] | [12] | [13] | [14] | [15] | [16] | [20]
inactive: all other assays above

C=CC1(C)OC(=O)N(c2cc(Cl)cc(Cl)c2)C1=O (stereo not drawn)
inactive: [2] | [4] | [5] | [6] | [7] | [9]
34.5 µM (active) and inactive: [1]

C[N+]1(C)CCCCC1
inactive: [1] | [2] | [3] | [4] | [5] | [6] | [7] | [8] | [18]

CCN[C@H](C)Cc1cccc(C(F)(F)F)c1
inactive: [1] | [2] | [19] | [4] | [5] | [6] | [7] | [17] | [8] | [9] | [18]

c1cncc([C@@H]2CCCCN2)c1
inactive: [1] | [2] | [19] | [4] | [5] | [6] | [7] | [17] | [8] | [9]

S=C=S
not listed: [5] | [7] | [12] | [13] | [14] | [15] | [16] | [20]
inactive: all other assays above

BrCc1ccc(Br)cc1
inactive: [1] | [2] | [19] | [3] | [5] | [6] | [7] | [8] | [18]

NC1(c2ccccc2)CCCCC1
inactive: [1] | [2] | [19] | [3] | [5] | [8] | [9] | [18]

CCOC(=O)CC(SP(=S)(OC)OC)C(=O)OCC (stereo not drawn)
inactive: [1] | [2] | [12] | [4] | [6] | [7] | [17] | [18]
active: [5] 35.6 µM and 38.9 µM | [8] 21.7 µM and 26.6 µM

C/C(=N\NC(=O)Nc1cc(F)cc(F)c1)c1ncccc1C(=O)O
inactive: [1] | [2] | [4] | [5] | [6] | [7] | [17] | [8] | [9] | [18]

Cn1c(N)nc2c3cccnc3ccc21
active: [8] 32.7 µM
inactive: [1] | [2] | [19] | [9]

CCCN1CCC[C@@H]2Cc3nc(N)ncc3C[C@H]21
not listed: [3]
inactive: all other assays above

CC[C@H](O)C(C[C@H](C)N(C)C)(c1ccccc1)c1ccccc1
inactive: [1] | [2] | [19] | [5] | [6] | [17] | [8] | [18]

Oc1ccc2c3c1O[C@H]1[C@@H](O)C=C[C@H]4[C@@H](C2)NCC[C@@]341
inactive: [1] | [2] | [3] | [4] | [5] | [6] | [9] | [11] | [18]

CCOC(=O)C(Cl)Cc1cc(-n2nc(C)n(C(F)F)c2=O)c(F)cc1Cl (stereo not drawn)
inactive: [1] | [2] | [3] | [4] | [5] | [6] | [7] | [17] | [9]

C[C@H]1CCCC(=O)CCC/C=C/c2cc(O)cc(O)c2C(=O)O1
active: [4] 26.3 µM and 17.8 µM | [9] 23.4 µM
inactive: [1] | [2] | [5] | [8]

ClCCCCl
inactive: [1] | [2] | [19] | [4] | [5] | [6] | [17] | [8] | [9] | [18]

CCOC1Oc2ccc(OS(C)(=O)=O)cc2C1(C)C (stereo not drawn)
active: [8] 30.4 µM
inactive: [1] | [2] | [19] | [4] | [5] | [6] | [9] | [18]

NNC(N)=O
not listed: [3] | [9] | [10] | [11] | [13] | [14] | [16] | [20]
inactive: all other assays above
